Screening data: PubChem BioAssay, National Center for Advancing Translational Sciences (NCATS)
A selection: hits, their analogues and other compounds. The true share with any hit is near 3.3%.
Tau fluor counter: counter-screen for tau fibril formation inhibitors; tau K18 P301L Alexa594 fluorescence, heparin fibrillization; Potency, µM (doses to about 57.7 µM), for the others: at the highest dose activity change, negative = decrease; 0.93% of 280,000 active; AID 1463; also: nearly all actives have a fitted effect of over 55% in size
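Human K18 P301L tau (15 uM unlabeled plus 0.24 uM Alexa 594-labeled, final) in 100 mM sodium acetate pH 7 was mixed with compound and 20 uM heparin and incubated 6 hr at 37 C.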
Tau fibril ThT: inhibitors of human tau fibril formation, thioflavin T binding. P10636. recombinant tau K18 P301L, heparin-induced fibrillization, ThT fluorescence. Potency, µM (doses to about 57.4 µM), without a hit: at the top dose activity, negative = inhibition, actives largely listed as inhibitors. 2.1% of 270,000 active; also: nearly all actives have a fitted effect of over 55% in size
Target sequence (P10636 561-689 P618L limits assumed): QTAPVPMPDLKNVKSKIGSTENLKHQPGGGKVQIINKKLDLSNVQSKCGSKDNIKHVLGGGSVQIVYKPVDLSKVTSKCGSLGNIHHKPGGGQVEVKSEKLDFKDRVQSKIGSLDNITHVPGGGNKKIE
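Recombinant human tau K18 fragment […] carrying P301L, 15 uM unlabeled plus 0.24 uM Alexa 594-labeled, was fibrillized with 20 uM heparin in 100 mM sodium acetate pH 7 for 6 hr at 37 C; 30 uM ThT fluorescence read after 1 hr.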
NPSR antagonist: neuropeptide S receptor (human) antagonism, cAMP. CHO-NPSR cells, cAMP TR-FRET, antagonist mode. Potency, µM (highest dose often 38.3 µM), for inactives: at the highest dose activity change, negative = inhibition, usual class: inhibitors. 1% of 220,000 active; also: nearly all actives have a fitted effect of over 50% in size
Target sequence (Q6W5P4 whole entry, looked up): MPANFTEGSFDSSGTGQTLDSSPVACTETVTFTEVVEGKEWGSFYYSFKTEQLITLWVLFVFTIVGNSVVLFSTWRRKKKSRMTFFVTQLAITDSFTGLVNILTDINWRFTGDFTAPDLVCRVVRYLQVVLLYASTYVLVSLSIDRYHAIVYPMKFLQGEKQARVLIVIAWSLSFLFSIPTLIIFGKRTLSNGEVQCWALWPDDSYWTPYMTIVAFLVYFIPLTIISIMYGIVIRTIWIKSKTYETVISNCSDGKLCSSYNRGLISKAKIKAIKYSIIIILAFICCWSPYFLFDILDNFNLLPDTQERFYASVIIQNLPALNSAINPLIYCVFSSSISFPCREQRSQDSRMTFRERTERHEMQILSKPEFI
Luc counter: counter-screen: inhibitors of Kinase-Glo firefly luciferase; 0.28% of 200,000 active; Kinase-Glo luciferase, ATP luminescence, 8 min; AID 1379; Potency, µM (titrated, usually from 38.3 µM), for inactives: top-dose activity change, negative = inhibition, hits mostly inhibitors; also: nearly all actives have a fitted effect of over 60% in size
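Kinase-Glo luciferase light output from ATP and luciferin was measured with 10 uM ATP, within the enzyme's linear range. Buffer: 50 mM imidazole pH 7.2, 50 mM KCl, 7 mM MgCl2, 0.01% Tween 20, 0.05% BSA; luminescence read after 8 min at ambient temperature.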
Tau fibril FP: inhibitors of human tau fibril formation; K18 P301L tau heparin fibrillization, Alexa594 FP, 6 h; Potency, µM (doses to about 57.7 µM), for the others: at the top dose activity, negative = inhibition, most hits filed as inhibitors; 0.39% of 280,000 active; P10636; also: nearly all actives have a fitted effect of over 55% in size
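Heparin (20 uM) drove fibril formation of recombinant tau K18 P301L, 15 uM unlabeled with 0.24 uM Alexa 594 label, for 6 hr at 37 C in 100 mM sodium acetate pH 7. Fluorescence polarization (555/632 nm) read 1 hr after 30 uM ThT.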
Active calls of the source: *; ? = inconclusive; . = no result given; [ ] = remark or other dose. Calls follow the shape of the dose curve; as a rule, active = well fitted curve in the direction sought with a large enough effect; inconclusive = small, poorly fitted or top-dose-only effect, or another doubt; inactive = no such curve, though single readings can be large; an effect the other way counts as inactive or inconclusive. % is scaled to controls: 0 for no effect and ±100 for the full control effect; potency is read from the fitted curve at half-maximal effect.

SMILES | Tau fluor counter | Tau fibril ThT | NPSR antagonist | Luc counter | Tau fibril FP
CN(C)C(=O)c1ccc2c(c1[N+](=O)[O-])C(=O)c1ccccc1C2=O | -6% | -9% | -10%[46.1 µM] | 1% | -4%
O=C(O)COc1ccccc1C1Nc2ccccc2-c2nnc(SCc3ccc(Cl)cc3)nc2O1 (stereo not drawn) | -6% | ? | . | . | 4%
O=C(NCCSc1c[nH]c2ccccc12)c1c(F)cccc1F | -16% | -5% | 21% | . | -2%
Cc1ccc(C)c(N2CCN(S(=O)(=O)c3ccc(-c4cnc(C5CC5)o4)cc3)CC2)c1 | -17% | -11% | . | . | 4%
O=C(Cc1ccc(F)cc1)N/N=C/c1ccc(-c2ccc(Cl)c(C(=O)O)c2)o1 | 3% | -1% | -7% | 5% | 6%
COc1ccccc1-n1c(SCC(=O)c2ccc(O)cc2O)nc2cc([N+](=O)[O-])ccc21 | 10µM*[quencher] | -5% | -10% | -3% | ?
CC[N+]1=C(C)C(C)(C)c2cc(C)ccc21 | 0.71µM*[fluorescent] | 3.5µM* | 34% | -4% | ?
Cc1c(C(=O)N2CCC(C)CC2)c(S(=O)(=O)NCc2ccc(Br)cc2)c(C)n1C | -3% | 0% | . | . | 5%
CN(C)S(=O)(=O)c1cccc(-n2sc3ccccc3c2=O)c1 | -22% | ? | -16% | -7% | ?
CCN(CC)CCOC(=O)c1ccc(NC(=O)Cn2ncc3c([nH]c4ccc(C)cc43)c2=O)cc1 | -10% | -15% | . | . | ?
CCN1C(=O)/C(=C2/C=CC=CN2C)SC1=S | -10% | ? | -13%[46.1 µM] | -2% | -3%
COc1ccc(C(=O)/C=C/c2cn(CC(O)CN3CCOCC3)c3ccccc23)cc1 (stereo not drawn) | ? | 10µM* | 27% | 1% | ?
Oc1c(Cl)cc(Cl)cc1Sc1cc(Cl)cc(Cl)c1O | ? | 14µM* | -57% | 2% | 0%
c1ccc(-c2nc(-c3ccccn3)no2)cc1 | 5% | -2% | -24%[46.1 µM] | 3.2µM* | 11%
Oc1ccc(-c2nc3ncccn3c2Nc2ccc3c(c2)OCCO3)cc1 | 25µM*[quencher] | ? | -19%[46.1 µM] | 17% | 12%
Cc1cccc(N=Nc2ccc(O)c3ncccc23)c1 | -26% | 2µM* | -4% | -8% | ?
COc1ccc(NS(=O)(=O)c2cc(NC(=O)C3CCCO3)ccc2N2CCCC2)cc1 (stereo not drawn) | -3% | -4% | -46% | -1% | -1%
CC(C)(C)Nc1oc(-c2ccccc2)nc1-c1ccc(C(F)(F)F)cc1 | -6% | -2% | . | -2% | 0%
O=C1c2ccccc2-c2nnc(-c3ccccc3)cc21 | -8% | ? | -7%[46.1 µM] | 7.9µM* | 4%
NS(=O)(=O)c1ccc(N/N=C/c2ccc(O)cc2O)c([N+](=O)[O-])c1 | ? | 2.2µM* | 44% | . | -2%
Cc1nc(Nc2nc3ccccc3o2)nc(C)c1C | 3% | ? | 18% | 11µM* | 10%
CC(=O)c1ccc(N2CCN(c3ccc(C(N)=O)cc3[N+](=O)[O-])CC2)cc1 | 6% | 5% | 9% | 1% | 4%
O=C(Nc1ccc2c(c1)OCCO2)c1ccccn1 | -2% | -17% | -2% | 13µM* | 1%
Nc1n[nH]c(N)c1N=Nc1ccc2c(c1)OCO2 | -30% | 14µM* | -22% | -2% | 1%
COc1ccc(S(=O)(=O)c2c(Nc3ccc(C)cc3C)sc(C(=O)c3ccc(F)cc3)c2N)cc1 | -19% | -12% | . | . | 1%
SMILES | Tau fluor counter | Tau fibril ThT | NPSR antagonist | Luc counter | Tau fibril FP
O=C(O)C1CCC(Cn2c(SCc3cc(=O)n4cc(Br)ccc4n3)nc3ccsc3c2=O)CC1 (stereo not drawn) | 3% | -6% | 7.9µM* | 1% | 5%
CCOC(=O)/C(C#N)=C/c1cc2cc(C)c(C)cc2nc1Cl | -2% | -11% | 5% | . | 2%
Cc1cc(/C=N/Nc2ccc([N+](=O)[O-])cn2)c(C)n1-c1ccccc1 | ? | 3.5µM* | -14%[46.1 µM] | 13% | 8%
Cc1cccc2cc3c(N)c(C(=O)Nc4ccc(N5CCOCC5)cc4)sc3nc12 | 11µM*[quencher] | 2.8µM* | -27%[46.1 µM] | -4% | 8%
CCCOC(=O)c1cccc(Nc2nc(CCC)cc(=O)[nH]2)c1 | ? | -6% | . | . | 22µM*
NNc1nc2c(Cl)ccc(Cl)c2s1 | 10µM*[quencher] | 11µM* | -5% | -7% | ?
Cc1ccc2c(c1)c1cccc3c1n2CCN3CCC(N)=O | ? | 11µM* | -14%[46.1 µM] | 1% | ?
CCOC(=O)c1cc(=O)[nH]c2ccccc12 | -6% | -5% | -17% | -1% | -1%
CC(=O)c1ccc(NC(=O)CN2C(=O)/C(=C/C=C/c3ccccc3)SC2=S)cc1 | ? | ? | -28% | 1% | 1%
COc1ccc(C)cc1NC(=O)NCCn1nnc2cc(S(=O)(=O)N(C)C)ccc21 | 2% | 5% | . | . | 2%
Cc1c(C(=O)Nc2nc(-c3ccc(F)cc3)ns2)oc2ccc(Br)cc12 | -4% | -6% | . | . | -2%
COC(=O)CSc1ncnc2c1sc1nc(-c3ccco3)c3c(c12)CC(C)(C)OC3 | -9% | ? | -2%[46.1 µM] | -4% | -9%
Cc1ccc(C2CCN(C(=O)Nc3ccc(C)c(C)c3)C2)cc1 (stereo not drawn) | 0% | ? | . | . | 10%
Nc1n[nH]c2cccc(Cl)c12 | -15% | -14% | 2% | . | -3%
CCOc1ccc(S(=O)(=O)NCCc2csc3nc(-c4cccc(C)c4)nn23)cc1 | -24% | -8% | . | . | -12%
CCc1ccc2[nH]c(=O)c(C(c3nnnn3CC3CCCO3)N3CCCc4ccccc43)cc2c1 (stereo not drawn) | -27% | 11µM* | -10%[46.1 µM] | -3% | ?
Nc1nc(-c2ccccc2)c(N=Nc2ccccc2Cl)s1 | 4.5µM*[quencher] | 5µM* | -28% | -3% | ?
NC(Cc1cnc[nH]1)C(=O)Nc1ccc2ccccc2c1 (stereo not drawn) | 0% | -6% | . | 0% | 0%
CN1C(=O)C(Cl)(Cl)C(=O)c2ccccc21 | -20% | 4µM* | 16% | -4% | 7.1µM*
Cc1noc(C)c1C(=O)N1CCC[C@@]2(CCN(C(=O)Nc3ccccc3)C2)C1 | . | . | . | -6% | .
O=C(CSc1nccn1-c1ncc(C(F)(F)F)cc1Cl)c1ccc(Br)cc1 | -23% | 14µM* | -15%[46.1 µM] | -3% | ?
O=C(Nc1ccc(N2CCCC2)c(S(=O)(=O)Nc2cccc(C(F)(F)F)c2)c1)c1cccs1 | 10µM*[quencher] | -13% | -58% | 0% | 7%
CCCCCn1c(=O)c(C(=O)c2ccccc2)nc2ccccc21 | -18% | -15% | ? | -1% | -1%
Cc1c(C(=O)O)cccc1-n1c(C)cc(/C=N/Nc2ccc([N+](=O)[O-])cn2)c1C | ? | 13µM* | 10µM* | . | 5%
CCOc1ccc(Nc2cc(Nc3ccccc3OCC)nc(C=C(C#N)C#N)n2)cc1 | -19% | 2.8µM* | 13% | . | 1%
CC[C@@H](C)[C@H](NS(=O)(=O)c1cccc2ccccc12)C(=O)N[C@H](C=O)Cc1c[nH]c2ccccc12 | ? | ? | . | . | 3%
COc1cc(/C=C2/SC(=S)NC2=O)ccc1OS(=O)(=O)c1ccc(C)cc1 | ? | 16µM* | -59% | 3% | 0%
COc1ccc(NCC(=O)n2c(C)c(C)c3ccccc32)cc1OC | -14% | -12% | -22% | . | -2%
Cn1cccc1/C=C1\CCC/C(=C\c2cccn2C)C1=O | ? | 5µM* | -14%[46.1 µM] | -2% | 8%
COc1ccc(N=C2NN=C(c3c(C)[nH]c4ccccc34)CS2)cc1 | 25µM*[quencher] | ? | -18% | 2% | -17%
